Experimental data reported in the supplement of paper PMC11732987, “Enantioselective OTUD7B fragment discovery through chemoproteomics screening and high-throughput optimisation” (Communications Chemistry, 2025).

What was measured:
Assay in all cases: log2 ratio of Biotin-Ahx-Ub-VS probe labelling (fragment/DMSO); higher = less target engagement (more negative = stronger competition), active = hit call of the paper (q ≤ 0.05, log2 ratio ≤ -1)
Details in all cases: compound concentration: 200 uM; treatment time: 3 h
USP19 = target: T1, USP19 (UniProt O94966)
T1 sequence (whole entry): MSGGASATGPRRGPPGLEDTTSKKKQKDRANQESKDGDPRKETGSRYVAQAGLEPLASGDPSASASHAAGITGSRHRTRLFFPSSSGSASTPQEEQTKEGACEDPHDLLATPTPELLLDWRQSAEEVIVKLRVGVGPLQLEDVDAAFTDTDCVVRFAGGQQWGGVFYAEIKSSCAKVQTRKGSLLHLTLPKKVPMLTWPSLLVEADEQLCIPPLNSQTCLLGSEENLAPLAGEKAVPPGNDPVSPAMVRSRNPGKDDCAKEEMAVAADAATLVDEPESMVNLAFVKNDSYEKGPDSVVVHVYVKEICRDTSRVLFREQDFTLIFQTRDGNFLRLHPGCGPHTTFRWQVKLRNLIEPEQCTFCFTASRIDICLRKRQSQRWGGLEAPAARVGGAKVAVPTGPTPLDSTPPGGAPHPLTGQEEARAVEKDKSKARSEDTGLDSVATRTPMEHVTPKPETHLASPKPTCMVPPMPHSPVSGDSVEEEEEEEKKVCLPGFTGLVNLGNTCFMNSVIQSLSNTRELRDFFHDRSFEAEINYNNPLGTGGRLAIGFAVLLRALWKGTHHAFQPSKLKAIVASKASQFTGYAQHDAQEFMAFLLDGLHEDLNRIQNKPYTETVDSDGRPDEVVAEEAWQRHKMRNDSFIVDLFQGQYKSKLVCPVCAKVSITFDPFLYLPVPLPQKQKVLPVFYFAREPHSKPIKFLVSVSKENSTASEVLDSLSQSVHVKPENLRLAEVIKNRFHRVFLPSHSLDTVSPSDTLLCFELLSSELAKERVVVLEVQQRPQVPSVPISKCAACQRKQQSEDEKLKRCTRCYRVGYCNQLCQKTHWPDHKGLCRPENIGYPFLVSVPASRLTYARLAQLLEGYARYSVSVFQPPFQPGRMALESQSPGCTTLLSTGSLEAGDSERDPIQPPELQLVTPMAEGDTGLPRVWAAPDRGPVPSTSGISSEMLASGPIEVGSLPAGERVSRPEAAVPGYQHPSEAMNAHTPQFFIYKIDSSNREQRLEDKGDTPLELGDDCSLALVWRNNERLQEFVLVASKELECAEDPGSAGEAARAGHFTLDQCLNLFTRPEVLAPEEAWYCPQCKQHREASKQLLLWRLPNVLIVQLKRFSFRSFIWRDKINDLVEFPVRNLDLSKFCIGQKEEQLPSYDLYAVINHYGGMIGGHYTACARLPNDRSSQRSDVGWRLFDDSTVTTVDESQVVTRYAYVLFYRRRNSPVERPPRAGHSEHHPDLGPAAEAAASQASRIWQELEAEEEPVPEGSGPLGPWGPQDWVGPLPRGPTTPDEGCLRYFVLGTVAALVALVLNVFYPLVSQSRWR
Procedure, shortened: (§1)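 Average log2 ratios of fragment over vehicle were obtained by unpaired t-test from global-median-normalised Spectronaut label-free quantities. Proteins with ≥2 unique peptides were included. HEK293T lysate (495 µg per sample) was treated in triplicate with fragment at 200 µM or vehicle for 3 h, then with Biotin-Ahx-Ub-VS at 0.5 µM final for 1 h, and labelled DUBs were NeutrAvidin-enriched and run by diaPASEF LC-MS/MS.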

USP24 = USP24 (UniProt Q9UPU5)
Procedure, shortened: as §1

USP25 = target: T2, USP25 (UniProt Q9UHP3)
T2 sequence (whole entry): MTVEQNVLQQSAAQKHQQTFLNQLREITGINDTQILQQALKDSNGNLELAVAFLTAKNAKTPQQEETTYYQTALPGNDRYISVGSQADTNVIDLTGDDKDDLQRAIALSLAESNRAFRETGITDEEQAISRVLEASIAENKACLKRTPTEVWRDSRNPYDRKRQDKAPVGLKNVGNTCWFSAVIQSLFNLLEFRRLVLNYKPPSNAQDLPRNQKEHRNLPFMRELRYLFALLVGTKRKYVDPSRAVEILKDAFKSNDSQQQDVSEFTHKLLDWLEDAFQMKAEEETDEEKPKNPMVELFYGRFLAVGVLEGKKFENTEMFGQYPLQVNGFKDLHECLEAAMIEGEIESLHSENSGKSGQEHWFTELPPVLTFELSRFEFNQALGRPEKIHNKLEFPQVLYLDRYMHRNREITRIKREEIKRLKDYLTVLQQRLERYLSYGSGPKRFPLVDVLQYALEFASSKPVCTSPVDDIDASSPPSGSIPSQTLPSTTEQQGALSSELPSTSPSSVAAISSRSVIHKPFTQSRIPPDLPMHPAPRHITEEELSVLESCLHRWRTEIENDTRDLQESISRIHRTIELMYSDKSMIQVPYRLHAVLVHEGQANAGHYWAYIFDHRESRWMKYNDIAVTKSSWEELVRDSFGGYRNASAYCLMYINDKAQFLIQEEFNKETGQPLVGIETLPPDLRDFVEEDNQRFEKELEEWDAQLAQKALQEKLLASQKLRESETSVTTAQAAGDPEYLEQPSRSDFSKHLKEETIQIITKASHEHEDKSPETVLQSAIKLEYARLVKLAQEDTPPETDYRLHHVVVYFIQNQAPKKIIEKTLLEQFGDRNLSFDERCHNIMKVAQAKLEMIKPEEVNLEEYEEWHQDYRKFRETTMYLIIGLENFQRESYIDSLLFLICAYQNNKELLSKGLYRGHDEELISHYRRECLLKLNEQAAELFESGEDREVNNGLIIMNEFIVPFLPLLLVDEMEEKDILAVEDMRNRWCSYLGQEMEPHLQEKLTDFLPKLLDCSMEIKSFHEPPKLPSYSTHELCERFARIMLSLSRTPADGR
Procedure, shortened: as §1

USP28 = target: T3, USP28 (UniProt Q96RU2)
T3 sequence (whole entry): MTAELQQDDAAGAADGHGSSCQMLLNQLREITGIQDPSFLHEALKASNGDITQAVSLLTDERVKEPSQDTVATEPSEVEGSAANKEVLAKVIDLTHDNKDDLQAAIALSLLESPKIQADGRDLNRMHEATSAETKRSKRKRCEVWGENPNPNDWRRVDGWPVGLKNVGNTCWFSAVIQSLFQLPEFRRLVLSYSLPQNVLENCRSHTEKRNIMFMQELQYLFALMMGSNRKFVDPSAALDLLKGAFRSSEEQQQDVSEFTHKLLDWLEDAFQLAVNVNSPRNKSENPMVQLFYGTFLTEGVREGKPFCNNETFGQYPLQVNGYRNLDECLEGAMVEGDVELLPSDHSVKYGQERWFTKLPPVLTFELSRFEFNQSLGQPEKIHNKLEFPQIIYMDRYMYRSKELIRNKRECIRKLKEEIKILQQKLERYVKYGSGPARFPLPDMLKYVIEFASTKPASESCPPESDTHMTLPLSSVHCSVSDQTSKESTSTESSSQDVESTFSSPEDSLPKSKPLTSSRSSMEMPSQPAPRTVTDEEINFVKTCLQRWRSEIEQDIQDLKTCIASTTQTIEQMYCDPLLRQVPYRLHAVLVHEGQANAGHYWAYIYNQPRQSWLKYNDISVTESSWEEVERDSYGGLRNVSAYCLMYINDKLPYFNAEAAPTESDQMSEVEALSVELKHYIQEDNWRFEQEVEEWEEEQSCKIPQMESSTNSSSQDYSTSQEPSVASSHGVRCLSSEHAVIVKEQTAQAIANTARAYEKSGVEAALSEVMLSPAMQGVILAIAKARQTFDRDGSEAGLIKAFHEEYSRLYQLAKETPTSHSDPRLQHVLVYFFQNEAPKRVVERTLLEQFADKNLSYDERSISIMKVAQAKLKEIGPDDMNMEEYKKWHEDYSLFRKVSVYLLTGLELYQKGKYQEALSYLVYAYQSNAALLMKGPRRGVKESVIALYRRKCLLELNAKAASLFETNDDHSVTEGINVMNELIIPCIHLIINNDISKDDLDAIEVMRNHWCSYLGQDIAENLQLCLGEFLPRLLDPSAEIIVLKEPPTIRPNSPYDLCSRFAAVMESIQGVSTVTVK
Procedure, shortened: as §1

Measured: log2 ratio of Biotin-Ahx-Ub-VS probe labelling

USP24, sequence (Q9UPU5 whole entry): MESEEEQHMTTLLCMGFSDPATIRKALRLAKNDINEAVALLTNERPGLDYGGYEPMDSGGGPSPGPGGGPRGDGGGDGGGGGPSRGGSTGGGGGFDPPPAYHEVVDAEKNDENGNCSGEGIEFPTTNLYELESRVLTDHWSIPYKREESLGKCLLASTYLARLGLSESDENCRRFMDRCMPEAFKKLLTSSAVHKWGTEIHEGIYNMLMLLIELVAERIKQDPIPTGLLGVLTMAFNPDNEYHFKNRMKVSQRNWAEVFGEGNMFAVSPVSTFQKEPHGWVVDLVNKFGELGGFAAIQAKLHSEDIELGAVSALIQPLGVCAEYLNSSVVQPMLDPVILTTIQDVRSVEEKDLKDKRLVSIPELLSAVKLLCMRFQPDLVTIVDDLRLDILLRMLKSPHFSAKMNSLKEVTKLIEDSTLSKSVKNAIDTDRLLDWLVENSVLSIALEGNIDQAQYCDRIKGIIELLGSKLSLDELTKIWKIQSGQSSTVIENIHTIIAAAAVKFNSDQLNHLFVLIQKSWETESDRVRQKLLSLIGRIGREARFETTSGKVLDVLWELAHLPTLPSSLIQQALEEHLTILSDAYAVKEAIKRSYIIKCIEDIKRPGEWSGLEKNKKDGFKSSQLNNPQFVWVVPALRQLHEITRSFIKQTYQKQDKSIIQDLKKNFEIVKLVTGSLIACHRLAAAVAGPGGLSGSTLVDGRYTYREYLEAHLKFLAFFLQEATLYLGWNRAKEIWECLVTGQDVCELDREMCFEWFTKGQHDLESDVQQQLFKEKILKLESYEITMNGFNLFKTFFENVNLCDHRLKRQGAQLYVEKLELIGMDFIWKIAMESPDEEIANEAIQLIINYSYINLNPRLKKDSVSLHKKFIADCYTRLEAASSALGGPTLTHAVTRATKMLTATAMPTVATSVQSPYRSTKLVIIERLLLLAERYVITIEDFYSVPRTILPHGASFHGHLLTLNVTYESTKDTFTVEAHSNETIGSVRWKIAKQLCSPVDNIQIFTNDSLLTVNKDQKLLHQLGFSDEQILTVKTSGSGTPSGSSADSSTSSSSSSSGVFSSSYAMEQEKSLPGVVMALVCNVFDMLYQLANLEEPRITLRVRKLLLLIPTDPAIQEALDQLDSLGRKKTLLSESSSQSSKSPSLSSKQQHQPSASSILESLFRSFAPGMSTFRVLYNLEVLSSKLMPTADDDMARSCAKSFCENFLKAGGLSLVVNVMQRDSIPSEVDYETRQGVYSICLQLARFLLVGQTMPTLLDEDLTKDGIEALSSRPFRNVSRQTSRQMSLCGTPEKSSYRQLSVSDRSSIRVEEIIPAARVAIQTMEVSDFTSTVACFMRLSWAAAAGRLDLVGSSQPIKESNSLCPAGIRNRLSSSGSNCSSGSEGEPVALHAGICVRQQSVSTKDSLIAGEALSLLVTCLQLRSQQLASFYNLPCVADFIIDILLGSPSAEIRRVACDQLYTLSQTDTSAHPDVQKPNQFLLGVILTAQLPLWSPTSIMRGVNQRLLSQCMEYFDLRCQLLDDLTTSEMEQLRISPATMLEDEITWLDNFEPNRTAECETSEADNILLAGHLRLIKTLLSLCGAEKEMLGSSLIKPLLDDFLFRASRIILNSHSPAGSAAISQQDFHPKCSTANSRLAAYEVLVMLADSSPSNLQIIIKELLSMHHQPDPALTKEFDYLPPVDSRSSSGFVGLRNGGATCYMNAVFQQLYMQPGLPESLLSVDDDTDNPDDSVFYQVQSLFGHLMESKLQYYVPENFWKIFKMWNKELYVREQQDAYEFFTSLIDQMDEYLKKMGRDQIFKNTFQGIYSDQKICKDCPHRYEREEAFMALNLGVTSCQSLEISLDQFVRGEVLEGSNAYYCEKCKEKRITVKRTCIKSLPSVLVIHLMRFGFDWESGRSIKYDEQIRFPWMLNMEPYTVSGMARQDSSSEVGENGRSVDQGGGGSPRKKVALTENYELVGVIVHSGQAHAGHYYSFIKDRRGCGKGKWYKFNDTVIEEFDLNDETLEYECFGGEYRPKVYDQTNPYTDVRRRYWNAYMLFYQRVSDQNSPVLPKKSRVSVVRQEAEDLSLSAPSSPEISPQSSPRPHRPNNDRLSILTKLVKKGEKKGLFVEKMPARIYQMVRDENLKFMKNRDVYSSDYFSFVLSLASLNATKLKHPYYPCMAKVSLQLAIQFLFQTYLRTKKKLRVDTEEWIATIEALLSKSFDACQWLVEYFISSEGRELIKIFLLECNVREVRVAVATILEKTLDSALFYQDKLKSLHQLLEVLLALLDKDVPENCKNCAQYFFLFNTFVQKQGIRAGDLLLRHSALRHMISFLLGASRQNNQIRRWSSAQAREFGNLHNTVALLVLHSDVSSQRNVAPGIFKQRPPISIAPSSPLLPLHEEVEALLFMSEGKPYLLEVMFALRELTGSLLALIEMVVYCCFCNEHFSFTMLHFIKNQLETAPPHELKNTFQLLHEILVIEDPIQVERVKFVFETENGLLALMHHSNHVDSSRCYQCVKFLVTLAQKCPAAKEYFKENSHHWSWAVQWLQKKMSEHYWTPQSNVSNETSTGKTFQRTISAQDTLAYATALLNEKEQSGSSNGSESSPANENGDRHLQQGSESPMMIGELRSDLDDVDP

O=C(CCl)NCCC1COCCO1 (centres undefined)
inactive: USP19 -0.207 | USP24 -0.21 | USP25 -0.158 | USP28 -0.225
